In PubChem BioAssay AID2401 (Southern Research Specialized Biocontainment Screening …, 2010) one finds outcome data, which are given here for 32 molecules.

The structures appear in SMILES notation. Out of some 2,200 compounds screened, about 530 (24%) were called active.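 Rule for the calls: active = inhibition above a set limit at one or more concentrations of the dose series; inactive = inhibition under that limit at every dose.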 A selection follows. Measured potencies and affinities stand elsewhere.

A short description of the experiment: S. Typhimurium nonspecific reporter signal inhibition – Salmonella Typhimurium, GFP fluorescence, counter-screen for PhoP regulon inhibitor project, dose response (AID 2401).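 Note: S. typhimurium with Mg-insensitive nmpC-GFP reporter grown at 10 µM Mg2+; drop in reporter fluorescence reflects general culture growth inhibition.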 The note with it: 4 h; series mostly up to 150 µM.
Turning to `Cc1ccc(-c2csc(=S)n2CC(=O)OCC(=O)NCc2ccco2)cc1`, the result was inactive. For the molecule `Cc1ccc2c(c1)[nH]c1c(N3CCN(Cc4ccccc4)CC3)ncnc12`, the molecule was classed as inactive.

Turning to `CCc1nc(SCC(=O)N2CCCc3ccccc32)c2oc3ccccc3c2n1`, the molecule was classed as inactive. As for `O=C(CCCOc1ccccc1)N1CCCc2ccccc21`, the outcome was inactive. As to `O=C(CN1CCN(Cc2ccccc2)CC1)c1c[nH]c2ccccc12`, the molecule was classed as inactive. The entry for `C/C(Nc1ccc(F)cc1)=C(/C#N)C(N)=O` is “inactive”; for `CN(C)c1ccc(/C=N/c2cc(-c3ccccc3)nn2-c2ccccc2)cc1` it is “inactive”; for `CCC(CC)C(=O)NCCc1ccc(OC)cc1` it is “inactive”. For `CCOc1c(Br)cc(CNCc2cccs2)cc1OC` the value was “inactive”; for `S=C(NCc1ccncc1)Nc1ccc(Cl)c(Cl)c1`, “inactive”; for `O=C(NC(NC(=S)Nc1ccc(Cl)c(Cl)c1)C(Cl)(Cl)Cl)c1ccco1` (configuration not stated), “inactive”. For `Cc1ccsc1/C=N/NC(=O)Cn1cnc2ccccc21` the value was “inactive”; for `Cc1cc(NC(=O)c2ccccc2-c2ccccc2)ccc1Br`, “inactive”. For the molecule `CC1=CC2=NC(=O)/C(=C\c3cc(C)n(-c4ccc(F)cc4)c3C)C(=N)N2O1`, the result was inactive. For `CC(=O)NCCOc1c(C)cc(S(N)(=O)=O)cc1C` the value was “inactive”. For `O=C(NCCc1ccc(Cl)cc1)/C(=C/c1cccnc1)NC(=O)c1ccccc1` the value was “inactive”. For `Cc1ccc(S(=O)(=O)N2CCC(C(N)=O)CC2)c(C)c1C` the value was “inactive”; for `Cc1nc([N+](=O)[O-])c(Br)n1CC(=O)c1ccccc1`, “inactive”; for `CC(=O)Nc1ccc(-n2nnnc2SCC(=O)Nc2cccc(NC(=O)c3ccco3)c2)cc1`, “inactive”. `COc1ccc(C(=O)Nc2cc(C)ccc2NC(=O)COc2ccccc2)cc1`: the result was inactive. For `C=CCn1c(SCC(=O)Nc2nnc(CC)s2)nnc1-c1cccnc1` the value was “inactive”; for `Cc1ccc(C(=O)NCC(=O)NCC(=O)OCC(=O)c2ccc([N+](=O)[O-])cc2)cc1`, “inactive”; for `CCc1ccccc1NC(=O)c1nnn(CC(=O)Nc2cccc(C)c2C)c1N`, “inactive”. For `CC1CC(C)CN(CCCSc2ccccc2)C1` (configuration not stated) the value was “inactive”; for `COc1cccc(NC(=O)CNC(=O)c2cccs2)c1`, “inactive”; for `COCC(=O)N(Cc1ccco1)c1nnc(C2CCOC2)s1` (configuration not stated), “inactive”. For `Cc1ccc(C(C)C)cc1C(=O)CC1(O)C(=O)N(C)c2ccccc21` (configuration not stated) the value was “inactive”; for `COC(=O)CSc1nc(SCc2ccccc2Cl)nc2c1CCCC2`, “inactive”; for `CCOC(=O)c1[nH]c2ccccc2c1NC(=O)C(C)(C)C`, “inactive”.

As for `COc1ccc2nc(Nc3nc4cc5c(cc4s3)OCCO5)sc2c1`, the molecule was classed as inactive. For `NNc1nc2c(-c3cccc(C(F)(F)F)c3)nnn2c2ccccc12` the value was “inactive”; for `COc1ccc2oc(=O)cc(C)c2c1`, “inactive”.
